Bioassay records as filed in PubChem BioAssay.
D2 PAM-1: positively modulates the human D2 dopamine receptor allosterically. P14416. HEK293 T-REx D2, calcium flux, EC20 dopamine potentiation. potentiation, % at 10 µM. 340,000 tested, 0.34% active. AID 485347;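 active means potentiation over 3 SD above the plate norm, cut at about 30% in these data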; further: 0% is about no effect
Target sequence (P14416 whole entry, looked up): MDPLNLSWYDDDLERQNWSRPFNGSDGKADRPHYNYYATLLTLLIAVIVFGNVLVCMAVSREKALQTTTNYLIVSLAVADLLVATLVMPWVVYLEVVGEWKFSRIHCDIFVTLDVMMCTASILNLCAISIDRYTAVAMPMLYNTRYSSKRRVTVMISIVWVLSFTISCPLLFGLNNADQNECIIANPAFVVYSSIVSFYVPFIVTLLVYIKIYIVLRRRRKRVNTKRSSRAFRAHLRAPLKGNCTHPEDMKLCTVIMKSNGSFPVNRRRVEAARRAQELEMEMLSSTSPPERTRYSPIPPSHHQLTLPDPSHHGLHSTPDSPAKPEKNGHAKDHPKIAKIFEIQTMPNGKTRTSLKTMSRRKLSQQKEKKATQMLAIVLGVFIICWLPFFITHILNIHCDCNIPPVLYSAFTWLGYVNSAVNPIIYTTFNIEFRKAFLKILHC
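Potentiation of an EC20 dopamine calcium response measured kinetically over 180 s, after a preceding 180 s compound-only read flagging agonists. Cells: inducible Hek293 Trex D2 line, 4000/well, cultured overnight at 30 C before dye loading.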
D2 ag-1: activates the human D2 dopamine receptor | P14416 | HEK293 T-REx D2 cells, calcium flux agonist mode | activation, % at 2 µM | 340,000 tested, 0.53% active | AID 485358;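 active means activation over 3 SD above normal in the single-dose calcium agonist read, cut at about 30% in these data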; further: 0% is about no effect
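In this primary screen, compounds producing a positive calcium signal within 180 s of addition to tetracycline-induced, force-coupled HEK293 Trex D2 cells are flagged; cells are dye-loaded with a no-wash calcium kit beforehand.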
D2 PAM-2: human D2 receptor positive allosteric modulation | 360,000 tested, 0.23% active | potentiation, % (test concentration not listed) | AID 624464 | P14416 | DiscoveRx D2 beta-arrestin cells, luminescence, 90 min; 100% = 57 uM dopamine signal; in the data active means potentiation above about 50%; inconclusive means mostly about 30% to 49%
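D2 cells co-treated with compound plus 50 nM dopamine (EC20) for 90 min at 37 deg C to detect potentiation. Beta-arrestin recruitment was read as enzyme-fragment luminescence after 1 h at ambient temperature. Full response was set by 57 uM dopamine.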
D2 ag-2: human D2 receptor agonism in beta-arrestin assay. DiscoveRx PathHunter D2 beta-arrestin, luminescence, 90 min; 100% = 57 uM dopamine signal. activation, % (no concentration beside the values). 360,000 tested, 0.084% active. AID 624465; in the data active means activation above about 40%; inconclusive means between about 15% and that limit
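Agonist mode: compounds alone added to overnight-plated D2 PathHunter cells for 90 min at 37 C, with 57 uM final dopamine (EC100) defining full response. Beta-arrestin recruitment detected by chemiluminescent reagent, read after 1 h at ambient temperature.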
D2 antagonist: D2 dopamine receptor (human) antagonism; P14416; HEK293 TREx D2 cells, calcium flux, dopamine EC80; inhibition, % at 10 µM; 340,000 tested, 2% active; AID 485344; in the data active means inhibition above about 30%; inactive means below that, where a call was filed; further: 0% is about no effect
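Cells plated overnight at 30 C with tetracycline; no-wash calcium dye, 30–90 min RT; 10 s baseline; compound pinned; 180 s read; EC80 dopamine added; another 180 s read.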
* hit, by the source's call; ? = inconclusive; · = no result shown. Only some compounds are listed: those with a hit (about 2.4% of all), similar ones and a draw of the others.

SMILES	D2 PAM-1	D2 ag-1	D2 PAM-2	D2 ag-2	D2 antagonist
Cc1ccc(-c2c(C(=O)N3CCOCC3)oc(=O)c3ccccc23)cc1	-10.2	-1.0	-1.2	-0.3	-5.0
Cc1nnc(NC(=O)NC(C)N2C(=O)C3C4C=CC(C4)C3C2=O)s1 (stereo unspecified)	-1.7	0.6	-2.4	1.2	4.8
CCC1CCc2sc(C(=O)O)cc2C1 (stereo unspecified)	6.8	0.0	-3.5	-0.9	-14.7
COc1ccc(Cl)cc1NC(=O)CN(C)C(=O)c1cc2c(F)cccc2s1	-12.3	0.7	-8.3	5.8	30.9*
COc1cc(C(=O)NCC(=O)N/N=C/c2ccc(-c3ccc([N+](=O)[O-])cc3)o2)cc(OC)c1OC	-4.3	-0.6	3.8	4.8	-16.4
COc1cc(NC(=O)c2cc(-c3ccco3)on2)cc(OC)c1OC	-18.9	-2.0	-16.1	-2.2	33.1*
CC(=O)c1c(NCc2ccccc2)nc(=O)n(-c2ccccc2)c1C	-7.3	0.9	-11.9	-7.1	39.7*
O=C(CS(=O)(=O)c1ccc(F)cc1)NCc1ccccc1	-0.5	0.8	0.4	-6.4	34.3*
O=C(Cn1c(=O)n(-c2ccc(Cl)cc2)c(=O)c2oc3ccccc3c21)Nc1ccccc1	2.1	0.3	·	·	·
Cc1ccccc1NC(=O)CC1SC(=Nc2ccc(O)cc2)NC1=O (stereo unspecified)	-13.6	2.6	-8.0	-2.2	14.1
CC(=O)N1CCC2(CC1)C(C#N)=C(N)Oc1c2sc2nc(C)cc(C)c12	6.0	0.4	-15.2	-2.0	-3.8
COc1cc(C(=O)NCC(=O)NC(C)c2ccc(-n3ccnc3)cc2)cc(OC)c1OC (stereo unspecified)	-3.3	0.2	15.6	3.5	-3.7
CC(NC(=O)COC(=O)CCc1ccccc1)c1ccccc1 (stereo unspecified)	-24.7	-0.8	-8.9	-1.7	34.8*
Cc1ccc(CC2C(=O)N(CC(=O)O)C(=O)C2C)cc1 (stereo unspecified)	-8.4	-0.3	-4.9	-1.6	30.9*
O=C(NC1CCN(Cc2ccccc2)CC1)c1ccc(Cl)cc1Cl	-19.8	0.5	-86.0	0.6	61.4*
Cc1cccc(NC2=C/C(=N/S(=O)(=O)c3cccs3)c3ccccc3C2=O)c1	5.5	-1.5	95.7*	?	-10.3
CCN(CC)CCOC(=O)c1ccc(NC(=O)c2cc3cccc(OC)c3oc2=O)cc1	-1.0	0.0	·	·	·
O=C(NC12CC3CC(CC(C3)C1)C2)C1CCCN1C(=O)NC1CCCCC1 (stereo unspecified)	14.1	1.3	-5.7	-1.5	-12.1
CCCc1nnc(SCC(=O)N(CC)CC)n1CC1CCCO1 (stereo unspecified)	-0.5	0.2	0.4	0.7	-7.7
Cc1cccc(C(=O)Nc2ccc(O)c3c(=O)cc(-c4ccccc4Cl)oc23)c1	-3.2	0.4	-6.7	-6.0	30.9*
COc1ccc(-c2nn(C)c3sc(C(=O)N4CCN(c5cccc(C)c5C)CC4)cc23)cc1OC	-5.7	-0.1	·	·	·
Cc1oc(-c2cccc(C(F)(F)F)c2)nc1CN1CCC[C@H]1CO	-27.5	-0.9	-13.0	-0.4	70.3*
COc1ccc(CNC(=O)Cc2c(C)c3ccc(O)cc3oc2=O)cc1	-14.3	2.2	·	·	·
Cc1c(NC(=O)COc2cccc(F)c2)c(=O)n(-c2ccccc2)n1C	-4.4	0.9	16.5	1.2	10.5
COc1ccc(CC(=O)N2CCc3cc(OC)c(OC)cc3C2COc2ccc3c(C)cc(=O)oc3c2)cc1OC (stereo unspecified)	17.5	0.5	·	·	·
SMILES	D2 PAM-1	D2 ag-1	D2 PAM-2	D2 ag-2	D2 antagonist
Cc1nn(C)c(C)c1NC(=S)Nc1ccc(S(=O)(=O)Nc2ncccn2)cc1	1.5	0.8	-2.6	0.1	30.5*
O=C(O)CC1SC(=Nc2ccccc2)N(c2ccccc2)C1=O (stereo unspecified)	0.5	0.9	1.1	-0.3	42.6*
COC(=O)NCC(c1ccc2c(c1)OCO2)N1CCN(c2ccccc2)CC1 (stereo unspecified)	1.7	6.5	-19.2	0.9	-15.6
CCn1ccnc1CN1CCCC(CO)(Cc2cccc(OC)c2)C1 (stereo unspecified)	-3.9	-1.3	-18.8	-4.7	10.9
COc1cc(/C=C/C(=O)CC(=O)/C=C/c2ccc(O)c(OC)c2)ccc1O	-13.4	53.5*	-9.7	4.0	26.9
Cc1cccc2cc(CN(Cc3ccc(F)cc3)Cc3nnnn3C3CCCC3)c(=O)[nH]c12	-1.7	-1.4	-15.9	-0.3	-2.1
O=C(COc1ccccc1-c1nc(-c2ccccc2)no1)Nc1ccc([N+](=O)[O-])cc1	·	-0.9	·	·	·
O=C(CSc1nc2ccc(N3CCOCC3)cc2c(=O)n1CCc1ccccc1)NCC1CCCO1 (stereo unspecified)	·	1.1	6.4	14.2	40.6*
c1csc(C(c2nnnn2C2CCCC2)N2CCCC3(CCCCC3)C2)c1 (stereo unspecified)	6.9	-0.1	-1.8	-0.2	30.8*
COc1ccc(/C=N/Nc2nc(-c3cccc(S(=O)(=O)N4CCCC4)c3)cs2)cc1OC	0.8	0.1	10.3	5.0	5.8
CCn1cc2nc(SCC(=O)Nc3ccccc3C(F)(F)F)n(Cc3ccc(C)cc3)c(=O)c2n1	-6.1	-0.4	·	·	·
CCOc1ccccc1N1CCN(C/C=C/c2ccc(N(C)C)cc2)CC1	-20.6	0.2	-33.7	0.4	78.8*
CCOc1ccc(N2CC(C(=O)Nc3ccc(S(=O)(=O)Nc4nccs4)cc3)CC2=O)cc1 (stereo unspecified)	2.2	0.6	16.9	-1.5	31.9*
O=C(COc1ccccc1F)NC1CCN(Cc2ccccc2)CC1	-15.2	0.0	-24.6	-3.3	48.4*
O=C(Nc1cccnc1)c1cccc(S(=O)(=O)N2CCCCC2)c1	-3.1	0.6	-1.4	0.5	52.6*
Cc1ccc(NS(=O)(=O)c2ccc3c(c2)C(=O)c2ccccc2C3=O)c(C)c1	2.8	0.4	80.6*	4.8	-0.3
O=C(CSc1oc(-c2ccc(F)cc2)nc1S(=O)(=O)c1ccc(Cl)cc1)c1ccccc1	-8.6	1.8	·	·	·
CCN(CC(=O)Nc1c(F)cccc1F)C(=O)C1COc2ccccc2O1 (stereo unspecified)	9.4	0.0	0.2	0.6	35.7*
CCc1ccc2occ(CC(=O)Nc3ccc(OC)c(Cl)c3)c2c1	13.7	-1.1	·	·	·
O=C(CCc1ccc(O)c(O)c1)N/N=C/c1cc2c(cc1[N+](=O)[O-])OCO2	-1.4	0.9	2.2	?	-5.3
Cc1ccn2c(c1)nc(=O)c1cc(S(=O)(=O)N3CCC(C)CC3)c(Cl)cc12	-4.0	-0.5	·	·	·
CCc1nnc(NC(=O)C(C)N2C(=O)C3C4C=CC(C4)C3C2=O)s1 (stereo unspecified)	-10.3	0.6	-4.4	-2.0	32.8*
c1ccc(N=C(c2cccs2)N2CCOCC2)cc1	-14.3	0.5	-18.3	-16.5	31.8*
COc1cc(OC)c2cc(C(=O)N/N=C/c3cccc(OC)c3O)[nH]c2c1	9.8	-0.8	19.8	-2.6	-10.0
CCOC(=O)N1CCN(C(=O)CNC(=O)c2nn(-c3ccc(OC)c(Cl)c3)c(=O)c3ccccc23)CC1	42.6*	-1.3	19.3	13.3	-7.4
O=C(CSCC(=O)NC1CC1)Nc1ccc2ccccc2c1	-20.5	0.8	-29.5	-0.3	34.7*
